The source made the active and inactive calls. Rule for the calls: active = hit-call score of the fitted dose curve at least 0.9, where 1 is the maximum; inactive = score below 0.9.

The experiment can be described thus: ATG_DR4_LXR_CIS: Attagene CIS-FACTORIAL HepG2 Assay for human Liver X Receptor (LXR), DR4 submotif (AID 2282929). Conditions: HepG2 Attagene DR4 cis-reporter, mRNA transcription; actives raise or lower the signal. Here is the method: ATG_CIS is a cell-based, multiplexed-readout assay that uses HepG2, a human liver cell line, with measurements taken at 24 hours after chemical dosing in a 24-well plate.ATG_DR4_LXR_CIS is one of 52 assay component(s) measured or calculated from the ATG_CIS assay. It is designed to make measurements of mRNA induction, a form of inducible reporter, as detected with fluorescence intensity signals by Reverse transcription polymerase chain reaction (RT-PCR) and Capillary electrophoresis technology.Data from the assay component ATG_DR4_LXR_CIS was analyzed into 1 assay endpoint. This assay endpoint, ATG_DR4_LXR_CIS, was analyzed with bidirectional fitting relative to DMSO as the negative control and baseline of activity. Using a type of inducible reporter, measures of mRNA for gain or loss-of-signal activity can be used to understand the reporter gene at the transcription factor-level as they relate to the gene NR1H2 and NR1H3. Furthermore, this assay endpoint can be referred to as a primary readout, because this assay has produced multiple assay endpoints where this one serves a reporter gene function. To generalize the intended target to other relatable targets, this assay endpoint is annotated to the nuclear receptor intended target family, where the subfamily is non-steroidal.
Human liver HepG2 cells are transiently transfected with multiple reporter transcription units (MRTUs) in 6-well plates using FuGene 6 reagent (Roche; 3 ml FuGene/1 mg DNA). The MRTU constructs are regulated by a cis-regulating element (promoter). […] A major difference between the CIS and TRANS system is that in CIS activities of endogenous TFs are measured, whereas the TRANS assay evaluates changes in activities of exogenous, chimeric NR-Gal4 proteins. […] At the end of 24 hour incubation, total RNA was isolated using TriZol reagent (Invitrogen). The isolated RNA is then reverse-transcribed using oligo(dT) primer and Mo-MLV reverse transcriptase (Invitrogen) with DNAse I (Ambion) treatment for 30 min. The one-tenth of the produced cDNA was amplified by PCR using Taq DNA polymerase (Invitrogen) and two reporter sequence-specific primers. The PCR products were fluorescently labeled by primer extension with 6-arboxyfluorescein (6-FAM) 5'-labeled reporter sequence-specific primer (2 min at 95 C, 20 s at 68 C and 10 min at 72 C) and these products were digested with 5U of HpaI (New England Biolabs) for 2h at 37 C. The fragments were purified using Qiaquick PCR columns (Qiagen), analyzed on an ABI 3130xL genetic analyzer (Applied Biosystems) with peak positions identified by using a set of X-rhodamine (ROX)-labeled MapMarker1000 molecular weight standards (BioVentures). The raw capillary electrophoresis data was processed using Attagraph software (Attagene).
As for `CO/N=C(/C(=O)OC)c1ccccc1COc1ccccc1C`, the result was inactive.

On to `c1ccc2c(c1)sc1ccccc12`, for which the result was inactive.

`O=C(O)CF`: the compound was called inactive.

As for `FC(F)(F)c1ccc(Cl)cc1`, the compound was classed as inactive.

On to `Oc1ccccc1Br`, for which the outcome was inactive.

For the compound `CCC(C)(C)c1ccc(O)cc1`, the outcome was inactive.

As to `O=C(O)C(F)(F)C(F)(F)C(=O)O`, the outcome was inactive.

As a reminder, the AC50 is the midpoint of the concentration-response curve, whichever way the signal moves. For the compound `O=P(OCC(Br)CBr)(OCC(Br)CBr)OCC(Br)CBr` (stereo not given), the AC50 was 8.35 µM (active).

Consider `Cc1ccc(N)cc1N`, for which the compound was called inactive.

With `CCCCC(CC)COP(=O)(Oc1ccccc1)Oc1ccccc1` (stereo not given), the half-maximal activity concentration (AC50) is 26.1 µM (active).

As to `Cc1ccc2c(c1N)C(=O)c1ccccc1C2=O`, the result was inactive.

For `Nc1cc2c3c(c1)C(c1ccccc1)=N[C@@H](NC(=O)c1cccnc1)C(=O)N3CC2`, the result was inactive.

`CCNc1nc(Cl)nc(NC(C)(C)C)n1`: the result was inactive.

Regarding `CCOP(=O)(O)C(N)=O`, the outcome was inactive.

`CC(=O)c1ccc(-c2ccccc2)cc1`: the call was inactive.

For `CCOC(=O)c1ccccc1N`, the result was inactive.

As to `ClC(Cl)c1ccccc1`, the call was inactive.

As for `CCOP(=S)(OCC)SCSCC`, the result was inactive.

For `Cc1c([N+](=O)[O-])cc2c(c1[N+](=O)[O-])C(C)(C)CC2(C)C`, the outcome was inactive.

As to `OCC(F)(F)OC(F)(F)C(F)(F)OC(F)(F)C(F)(F)OC(F)(F)CO`, the compound was called inactive.

Turning to `O=P(Oc1ccccc1)(Oc1ccccc1)Oc1ccccc1`, the AC50 was 13.5 µM (active).

Regarding `CCOP(=S)(OCC)SCn1nnc2ccccc2c1=O`, the AC50 is 64.7 µM (active).

In the case of `Cc1ccc([N+](=O)[O-])cc1C`, the outcome was inactive.

Turning to `CN(C)C(=O)Cl`, the call was inactive.

For `Nc1ccc2ccccc2c1`, the compound was called inactive.

For the compound `O=C(O)C(F)(OC(F)(F)C(F)(F)C(F)(F)F)C(F)(F)F` (stereo not given), the call was inactive.

As for `Cn1[nH]nnc1=S`, the result was inactive.

With `CCOS(=O)(=O)OCC`, the call was inactive.

As to `CC(Cl)CN(C)C` (stereo not given), the call was inactive.

For `O=S(=O)(F)C(F)(F)C(F)(F)C(F)(F)C(F)(F)C(F)(F)C(F)(F)C(F)(F)C(F)(F)F`, the compound was classed as inactive.

Consider `CCCN(CCC)c1c([N+](=O)[O-])cc(C(C)C)cc1[N+](=O)[O-]`, for which the AC50 is 5.57 µM (active).

As for `CCCCOCC1CO1` (stereo not given), the compound was classed as inactive.

Consider `N#Cc1cc([N+](=O)[O-])ccc1N`, for which the compound was called inactive.

Regarding `CCOC(=O)c1ccccc1C(=O)OCC`, the result was inactive.

With `c1cc2c3c(cccc3c1)CC2`, the result was inactive.

Turning to `CCN(CC)c1ccccc1`, the call was inactive.

As for `CC1(C)CN=C(NN=C(/C=C/c2ccc(C(F)(F)F)cc2)/C=C/c2ccc(C(F)(F)F)cc2)NC1`, the AC50 is 8.29 µM (active).

Consider `Oc1ccc(I)cc1`, for which the compound was called inactive.

As to `CNC(=O)Oc1ccc(N(C)C)c(C)c1`, the compound was called inactive.

For `O=[N+]([O-])c1cc(Cl)ccc1Cl`, the compound was called inactive.

Source of the values: PubChem BioAssay (EPA / NIEHS).
